# Compound activity from PubChem BioAssay.
# Only some compounds are listed: those with a hit (about 2.3% of all), similar ones and a draw of the others.
# BCLXL inh: Bcl-xL (human) inhibition. Q07817. GST-Bcl-xL / FITC-Bim BH3 peptide fluorescence polarization. inhibition, % at 10.9 µM. hit rate 0.7% among 320,000. AID 2129;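 active means inhibition above the mean of all tested compounds plus 3 SD, cutoff set per campaign, cut at about 30% in these data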;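 further: 0% = DMSO wells and 100% = unlabeled Bim-BH3 peptide competitor; inhibitors lower millipolarization by displacing the labeled peptide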
# MCL1 BIM primary: inhibitors of human MCL1 binding to BIM-BH3 peptide | Q07820 | GST-MCL1 / FITC-Bim-BH3 fluorescence polarization | inhibition, % at 10.9 µM | hit rate 0.68% among 320,000 | AID 2057;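 active means inhibition above the mean inhibition of all tested compounds plus 3 SD, set per campaign, cut at about 40% in these data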;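 further: 0% = DMSO wells and 100% = unlabeled Bim-BH3 peptide control; higher means more loss of mP so more displacement of Bim peptide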
# Target sequence (Q07820 whole entry, looked up): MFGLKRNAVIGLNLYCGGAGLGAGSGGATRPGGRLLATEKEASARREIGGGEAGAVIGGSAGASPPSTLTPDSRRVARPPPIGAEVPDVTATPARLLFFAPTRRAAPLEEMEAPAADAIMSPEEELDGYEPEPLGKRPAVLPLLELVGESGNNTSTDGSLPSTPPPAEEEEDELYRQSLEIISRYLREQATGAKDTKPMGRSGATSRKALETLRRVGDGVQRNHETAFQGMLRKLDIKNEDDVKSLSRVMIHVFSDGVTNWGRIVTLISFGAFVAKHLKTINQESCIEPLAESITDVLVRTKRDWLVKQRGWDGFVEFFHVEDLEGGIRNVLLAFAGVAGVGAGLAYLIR
# Bim-Mcl-1: human Bim-Mcl-1 interaction inhibition. Q07820. inhibition, % at 10 µM. hit rate 0.1% among 190,000. Bead-based flow cytometry, Bim peptide-Mcl-1 binding. AID 1009; in the data active means inhibition above about 40%;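 further: 0% = no compound tracer wells and 100% = peptide blocker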
# Mcl1-Noxa inh: disrupts binding of human Mcl-1 to Noxa peptide | Q07820 | TR-FRET Mcl-1/Noxa peptide binding, 2 h | inhibition, % at 21.7 µM | AID 1022 | hit rate 1.5% among 220,000;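 active means compounds that cut the protein-peptide binding signal by more than 50% relative to plate controls in a single-dose test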;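 further: His-tagged Mcl-1 with rhodamine Noxa BH3 peptide and terbium anti-His antibody; 0% = Mcl-1 plus Noxa peptide wells and 100% = peptide-only wells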
# GLD-1 RNA inh: GLD-1-TGE RNA interaction inhibition (C. elegans) | inhibition, % at 5.96 µM | Q17339 | hit rate 0.44% among 320,000 | purified GLD-1 + fluorescein TGE RNA, fluorescence polarization;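 active means percent inhibition above a per-plate cutoff, the plate mean of test compounds plus 3 SD, cut at about 30% in these data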;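 further: 0% = DMSO wells with GLD-1 and probe and 100% = wells lacking GLD-1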
# Mcl1-Bid inh: Mcl-1/Bid interaction inhibition; inhibition, % at 21.7 µM; Q07820; hit rate 0.97% among 220,000; AID 1021; TR-FRET Mcl-1/Bid-Dy647 peptide binding, 1536-well;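 active means compounds that cut the binding signal by more than half at the single screening dose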;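 further: His-tagged Mcl-1 with europium anti-His antibody binding Bid BH3 peptide; 0% = Mcl-1 plus peptide wells and 100% = peptide-only wells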
# Active calls of the source: *; / = no result shown.
SMILES,BCLXL inh,MCL1 BIM primary,Bim-Mcl-1,Mcl1-Noxa inh,GLD-1 RNA inh,Mcl1-Bid inh
CCC1CCCCN1C(=O)CCn1c(=O)oc2ccccc21 (centres undefined),1,-6,/,/,10,/
O=C(NCc1cccnc1)/C(=C\c1ccc(-c2ccc(Br)cc2)o1)S(=O)(=O)c1ccccc1,2,2,4,39,-6,52*
COc1cccc(-c2cc(C(=O)NCC3CCCO3)on2)c1 (centres undefined),4,7,/,/,1,/
O=C(/C=C/c1cccnc1)c1ccc(O)cc1,7,19,/,85*,1,-49
CCOC(=O)c1c(NC(C)=O)sc2c(O)c(Br)cc(Br)c12,16,27,-3,84*,5,-15
CCOCCCn1c(=N)c(C(N)=S)cc2c(=O)n3cccc(C)c3nc21,23,30,-1,-7,-4,-19
Cc1cc(C)n2nc(S(=O)(=O)NC(C)(C)C)nc2n1,0,5,-2,0,3,-20
Cc1ccc2c(c1)C1C=CCC1C(C(=O)O)N2 (centres undefined),62*,108*,9,107*,10,89*
CN(C)/C=C/C(=O)c1ccc(Cl)cc1Cl,4,-6,0,1,5,-39
COc1ccc(OC)c(NC(=O)CCN2CC(C)CC(C)C2)c1 (centres undefined),-1,-3,/,/,-1,/
O=c1c(=NNc2ccccc2Cl)c(=O)c2ccccc12,/,/,-3,33,/,57*
COc1ccc(N2CCN(C(=O)CSc3ccccc3)CC2)cc1,0,10,-4,10,0,-13
Cc1sc2nc3ccc(NCc4ccco4)nn3c(=O)c2c1C,34*,29,8,40,10,-53
COc1ccc(CNC(=O)COC(=O)c2ccc(Br)cc2)cc1,33*,2,1,-1,0,-23
COc1ccc(-c2nc3ccccc3nc2-c2ccc(OC)cc2)cc1,4,5,/,/,3,/
Oc1ccc(/C=N/NC(=S)Nc2cccnc2)cc1O,14,47*,-2,59*,-1,-58
C1=CC2c3ccccc3NC(c3ccncc3)C2C1 (centres undefined),23,37,4,78*,8,-26
Cc1ccccc1C(=O)N=c1ccn(-c2nc3ccccc3nc2NS(=O)(=O)c2ccc(F)cc2)cc1,34*,2,/,/,5,/
Cc1cc(C(=O)N2CC(C)CC(C)C2)n(-c2ccccc2)n1 (centres undefined),3,-1,-1,-10,2,-7
COc1cc(OC)c(C(=O)OCC(=O)N(Cc2ccccc2)C(C)(C)C)cc1OC,2,6,-3,0,-2,-2
COc1ccc(F)cc1S(=O)(=O)NCC(=O)NCc1cc(=O)n(C)c(=O)n1C,3,11,/,/,5,/
O=C1C2C3C=CC(CC3)C2C(=O)N1c1ccc(F)cc1 (centres undefined),0,3,/,/,-1,/
COc1ccccc1CNC(=O)CNCC1CCCO1 (centres undefined),7,1,0,15,9,50*
C[C@@H]1CN([C@H](C)CO)C(=O)c2cccc(NC(=O)Nc3ccc(F)cc3)c2O[C@H]1CN(C)C(=O)Nc1ccc(C(F)(F)F)cc1,/,/,/,/,6,/
O=C(N/N=C/c1ccc(O)cc1O)c1ccc(CN2C(=O)c3cccc4cccc2c34)cc1,0,7,-1,78*,-9,-46
SMILES,BCLXL inh,MCL1 BIM primary,Bim-Mcl-1,Mcl1-Noxa inh,GLD-1 RNA inh,Mcl1-Bid inh
NC(=S)N/N=C/c1coc2c(ccc3ccccc32)c1=O,0,5,-4,-2,12,76*
COc1ccc(N(CC(=O)N2CCOCC2)S(C)(=O)=O)c(OC)c1,1,-2,/,/,-4,/
Cc1cc(C)c2c(N)c(C(=O)Nc3ccc([N+](=O)[O-])cc3)sc2n1,-1,-1,/,/,-2,/
CN1/C(=C\C=C2/SC(=S)N(CC(=O)O)C2=O)C(C)(C)c2ccccc21,36*,-13,5,-124,-38,-80
CCc1nc(C)ccc1OCC(=O)NCCCN(C)C,-3,0,-3,32,8,55*
O=S(=O)(NCC(c1ccco1)N1CCN(c2ccccc2F)CC1)c1ccc2c(c1)OCCO2 (centres undefined),4,1,-2,-5,4,-10
COCCn1cnc2c(c1=O)c1nc3ccccc3nc1n2/N=C/c1ccc(OC)c(OC)c1,8,13,/,51*,-3,-8
O=c1[nH]c(CSc2ncccn2)nc2c1cnn2-c1ccccc1,4,6,-7,58*,-6,-19
